In PubChem BioAssay (Tox21):
Records with an inconclusive call do not appear. Entries that show only a call come without a potency. Activity calls are given as the source filed them. Calls follow the shape of the dose curve; as a rule, active = well fitted cell-killing curve with a large enough effect in the repeat runs; inconclusive = weak or mixed curves, or effect the other way; inactive = flat fitted curve, though single readings scatter.
Also: nearly all actives have a fitted effect of over 50% in size.

Test: qHTS assay to identify small molecule HDAC inhibitors - cell viability counter screen (AID 1259365)
Details: HCT-116 viability, CellTiter-Glo ATP luminescence, 2 h; series mostly up to 92.4 µM; activity change, negative = cytotoxicity: at the top concentration
Procedure, shortened: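 Measured quantity is CellTiter-Glo luminescence from wild-type HCT-116 cells after compound incubation of 2hr at 37C, 5% CO2; reagent developed 30min at room temperature.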
With `Cc1cc(CC(=O)O)n(C)c1C(=O)c1ccc(Cl)cc1` the Potency was “inactive”. For `Cc1ccccc1C=O`, the Potency was “inactive”. For `C[n+]1ccn(CCO)c1`, the Potency was “inactive”. With `CCCN(CCC)C(=O)SCC` the Potency was “inactive”. With `C1CCCNCC1` the Potency was “inactive”. With `NCCNCCNCCN` the Potency was “inactive”. With `COC(=O)/C=C\C(=O)OC` the Potency was “inactive”. With `C=CC(=O)NCOCCCC` the Potency was “inactive”. In the case of `CS(=O)(=O)c1ccc(Cl)cc1`, the Potency is reported as “inactive”. For `OCC(O)CS` (stereo not given), the Potency was “inactive”. With `NC1CCCCC1N` (stereo not given) the Potency was “inactive”. For `CC(C)=CCC/C(C)=C/C=O`, the Potency was “inactive”. In the case of `O=C(NCC1CCCCN1)c1cc(OCC(F)(F)F)ccc1OCC(F)(F)F` (stereo not given), the Potency is reported as “inactive”. For `CCCCCNCCCCC`, the Potency was “inactive”. With `Cc1ccc(C)c(S(=O)(=O)O)c1` the Potency was “inactive”. With `C=C(CC(=O)O)C(=O)O` the Potency was “inactive”. With `CCn1cc(C(=O)O)c(=O)c2cc3c(cc21)OCO3` the Potency was “inactive”. In the case of `C=C1C[C@]23C[C@@]1(O)CC[C@H]2[C@@]12C=C[C@H](O)[C@@](C)(C(=O)O1)[C@H]2[C@@H]3C(=O)O`, the Potency is reported as “inactive”. In the case of `CC(=O)OCc1ccc2c(c1)OCO2`, the Potency is reported as “inactive”. For `CCCOC(=O)NCCCN(C)C`, the Potency was “inactive”. In the case of `O=c1n(CCCN2CCN(c3cccc(Cl)c3)CC2)nc2ccccn12`, the Potency is reported as “inactive”. In the case of `Cc1ccccc1Cl`, the Potency is reported as “inactive”. With `NC(N)=S` the Potency was “inactive”. In the case of `CC(C)(CO)CO`, the Potency is reported as “inactive”. With `COC(=O)OC` the Potency was “inactive”. With `CC1(C)C(=O)N(Cl)C(=O)N1Cl` the Potency was “inactive”. For `CC(C)(C)NC[C@H](O)COc1nsnc1N1CCOCC1`, the Potency was “inactive”. In the case of `Cc1cccc(C)c1[N+](=O)[O-]`, the Potency is reported as “inactive”. For `CC(CN1c2ccccc2Sc2ccccc21)N(C)C` (stereo not given), the Potency was “inactive”. In the case of `O=C(c1ccccc1)c1ccc(O)c(O)c1O`, the Potency is reported as “inactive”. With `O=C1OC(=O)c2c(Cl)c(Cl)c(Cl)c(Cl)c21` the Potency was “inactive”. For `OCc1ccc(Cl)cc1Cl`, the Potency was “inactive”. With `O=C1O[C@H]([C@H](O)CO)C(O)=C1O` the Potency was “inactive”. In the case of `OCCOCCOCCOCCOCCO`, the Potency is reported as “inactive”. With `CCN(CC)CCNC(=O)c1ccc(N)cc1` the Potency was “inactive”. For `COCN(COC)c1nc(N(COC)COC)nc(N(COC)COC)n1`, the Potency was “inactive”. With `CC(=O)OCCC(C)C` the Potency was “inactive”.

Test: qHTS assay to identify small molecule agonists of the sonic hedgehog signaling (Shh) pathway - cell viability counter screen (AID 1259366)
Details: NIH/3T3 Gli1-Luc viability, CellTiter-Fluor, 24 h; series mostly up to 92.4 µM; viability change, negative = cytotoxic: at the top concentration
Procedure, shortened: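 In quantitative high-throughput format, 3T3 Gli1-Luc cells were exposed to compounds for 24hr and multiplexed for viability using CellTiter-Fluor, incubated 1hr at 37C before the fluorescence read.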
In the case of `Cc1cc(CC(=O)O)n(C)c1C(=O)c1ccc(Cl)cc1`, the Potency is reported as “inactive”. In the case of `Cc1ccccc1C=O`, the Potency is reported as “inactive”. With `C[n+]1ccn(CCO)c1` the Potency was “inactive”. For `CCCN(CCC)C(=O)SCC`, the Potency was “inactive”. With `C1CCCNCC1` the Potency was “inactive”. For `NCCNCCNCCN`, the Potency was “inactive”. In the case of `COC(=O)/C=C\C(=O)OC`, the Potency is reported as “inactive”. For `C=CC(=O)NCOCCCC`, the Potency was “inactive”. For `CS(=O)(=O)c1ccc(Cl)cc1`, the Potency was “inactive”. For `OCC(O)CS` (stereo not given), the “viability change, negative = cytotoxic” value was 5.62% [at 42.5 µM] (inactive). With `NC1CCCCC1N` (stereo not given) the Potency was “inactive”. In the case of `CC(C)=CCC/C(C)=C/C=O`, the Potency is reported as “inactive”. In the case of `O=C(NCC1CCCCN1)c1cc(OCC(F)(F)F)ccc1OCC(F)(F)F` (stereo not given), the Potency is reported as “inactive”. In the case of `CCCCCNCCCCC`, the Potency is reported as “inactive”. For `Cc1ccc(C)c(S(=O)(=O)O)c1`, the Potency was “inactive”. With `C=C(CC(=O)O)C(=O)O` the Potency was “inactive”. In the case of `CCn1cc(C(=O)O)c(=O)c2cc3c(cc21)OCO3`, the Potency is reported as “inactive”. For `C=C1C[C@]23C[C@@]1(O)CC[C@H]2[C@@]12C=C[C@H](O)[C@@](C)(C(=O)O1)[C@H]2[C@@H]3C(=O)O`, the Potency was “inactive”.
